# Assay results: paper PMC8384837, “Expanding the binding specificity for RNA recognition by a PUF domain”
# How the values were obtained:
# Test in all cases: yeast three-hybrid, YBZ-1, SC-Leu-His + 0.5 mM 3-AT, 4 days
# Conditions in all cases: tags: N-Gal4 AD-HA kept; label: inside an RPR1-promoter hybrid RNA with tandem MS2 sites; ssRNA
# PUM1 PUF domain R4-SRG = PUM1 PUF domain R4-SRG (Homo sapiens, UniProt Q14671 828-1176, N971S;H972R;Q975G)
# In short: (§1)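 Pumilio-1 PUF domain libraries, randomized (NNK) at the three base-contacting residues of each repeat, were co-expressed with matching RNA elements from a centromeric plasmid in strain YBZ-1 (LexA–MS2 coat fusion, HIS3 reporter). Transformants were plated on SC-Leu (input) and SC-Leu-His + 0.5 mM 3-AT (selection) for four days, and repeat regions were PCR-amplified and Illumina-sequenced. The interaction score is the log2 change in variant frequency from input to selection, with pseudocount 1 where absent.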
# PUM1 PUF domain R8-PWI = PUM1 PUF domain R8-PWI (Homo sapiens, UniProt Q14671 828-1176, N1122P;Y1123W;Q1126I)
# In short: as §1
# PUM1 PUF domain R5-LKL = PUM1 PUF domain R5-LKL (Homo sapiens, UniProt Q14671 828-1176, C1007L;R1008K;Q1011L)
# In short: as §1
# PUM1 PUF domain R3-SCP = PUM1 PUF domain R3-SCP (Homo sapiens, UniProt Q14671 828-1176, C935S;R936C;Q939P)
# In short: as §1
# PUM1 PUF domain R3-RVN = PUM1 PUF domain R3-RVN (Homo sapiens, UniProt Q14671 828-1176, C935R;R936V;Q939N)
# In short: as §1
# PUM1 PUF domain R3-FRR = PUM1 PUF domain R3-FRR (Homo sapiens, UniProt Q14671 828-1176, C935F;Q939R)
# In short: as §1
# PUM1 PUF domain R3-GIR = PUM1 PUF domain R3-GIR (Homo sapiens, UniProt Q14671 828-1176, C935G;R936I;Q939R)
# In short: as §1
# PUM1 PUF domain R4-EHG = PUM1 PUF domain R4-EHG (Homo sapiens, UniProt Q14671 828-1176, N971E;Q975G)
# In short: as §1
# PUM1 PUF domain R7-RRH = PUM1 PUF domain R7-RRH (Homo sapiens, UniProt Q14671 828-1176, S1079R;N1080R;E1083H)
# In short: as §1
# PUM1 PUF domain R3-AAE = PUM1 PUF domain R3-AAE (Homo sapiens, UniProt Q14671 828-1176, C935A;R936A;Q939E)
# In short: as §1
sequence,measurement,setting,value
GGCUAGAACUAGUGGAUCCCCCGGCGCCCGGCGGCUCGAGCCCGGGUAAGUGUAUAUAGUCUGCAUGCCGCCGGGCGCCAUGCCUGCAGGUCGACUCUAGAAAACAUG,binding signal,PUM1 PUF domain R4-SRG,1.37 log2 enrichment (interaction score)
GGCUAGAACUAGUGGAUCCCCCGGCGCCCGGCGGCUCGAGCCCGGGUAAGCGUAAAUAGUCUGCAUGCCGCCGGGCGCCAUGCCUGCAGGUCGACUCUAGAAAACAUG,binding signal,PUM1 PUF domain R8-PWI,4.09 log2 enrichment (interaction score)
GGCUAGAACUAGUGGAUCCCCCGGCGCCCGGCGGCUCGAGCCCGGGUAAGUGUCAAUAGUCUGCAUGCCGCCGGGCGCCAUGCCUGCAGGUCGACUCUAGAAAACAUG,binding signal,PUM1 PUF domain R5-LKL,4 log2 enrichment (interaction score)
GGCUAGAACUAGUGGAUCCCCCGGCGCCCGGCGGCUCGAGCCCGGGUAAGUGUAAUUAGUCUGCAUGCCGCCGGGCGCCAUGCCUGCAGGUCGACUCUAGAAAACAUG,binding signal,PUM1 PUF domain R3-SCP,3.31 log2 enrichment (interaction score)
same,binding signal,PUM1 PUF domain R3-RVN,4.09 log2 enrichment (interaction score)
same,binding signal,PUM1 PUF domain R3-FRR,2.42 log2 enrichment (interaction score)
same,binding signal,PUM1 PUF domain R3-GIR,1.55 log2 enrichment (interaction score)
GGCUAGAACUAGUGGAUCCCCCGGCGCCCGGCGGCUCGAGCCCGGGUAAGUGUAAAUAGUCUGCAUGCCGCCGGGCGCCAUGCCUGCAGGUCGACUCUAGAAAACAUG,binding signal,PUM1 PUF domain R4-EHG,2.3 log2 enrichment (interaction score)
same,binding signal,PUM1 PUF domain R4-SRG,4.42 log2 enrichment (interaction score)
GGCUAGAACUAGUGGAUCCCCCGGCGCCCGGCGGCUCGAGCCCGGGUAAGUCUAAAUAGUCUGCAUGCCGCCGGGCGCCAUGCCUGCAGGUCGACUCUAGAAAACAUG,binding signal,PUM1 PUF domain R7-RRH,4.29 log2 enrichment (interaction score)
GGCUAGAACUAGUGGAUCCCCCGGCGCCCGGCGGCUCGAGCCCGGGUAAGUGUAAGUAGUCUGCAUGCCGCCGGGCGCCAUGCCUGCAGGUCGACUCUAGAAAACAUG,binding signal,PUM1 PUF domain R3-SCP,3.88 log2 enrichment (interaction score)
same,binding signal,PUM1 PUF domain R3-FRR,5.43 log2 enrichment (interaction score)
same,binding signal,PUM1 PUF domain R3-GIR,3.07 log2 enrichment (interaction score)
same,binding signal,PUM1 PUF domain R3-AAE,3.07 log2 enrichment (interaction score)
GGCUAGAACUAGUGGAUCCCCCGGCGCCCGGCGGCUCGAGCCCGGGUAAGUGUACAUAGUCUGCAUGCCGCCGGGCGCCAUGCCUGCAGGUCGACUCUAGAAAACAUG,binding signal,PUM1 PUF domain R4-EHG,2.82 log2 enrichment (interaction score)
same,binding signal,PUM1 PUF domain R4-SRG,0.54 log2 enrichment (interaction score)
GGCUAGAACUAGUGGAUCCCCCGGCGCCCGGCGGCUCGAGCCCGGGUAAGUUUAAAUAGUCUGCAUGCCGCCGGGCGCCAUGCCUGCAGGUCGACUCUAGAAAACAUG,binding signal,PUM1 PUF domain R7-RRH,5.13 log2 enrichment (interaction score)
